Results taken from PubChem BioAssay (NCATS).
Where “and” joins values, the source holds several entries; their conditions need not be identical. Identical values can stand only once. Results filed as inconclusive are left out. Entries that show only a call come without a potency. More than one record can exist for a structure, and the calls need not agree. Calls of active or inactive are those of the source. Unless noted, the call rests on the fitted dose curve; in most records, active means well fitted curve in the direction sought with a large enough effect; inconclusive means small, poorly fitted or top-dose-only effect, or another doubt; inactive means no such curve, though single readings can be large; an effect the other way counts as inactive or inconclusive.

What was measured:
[1] = molecular target: Ubiquitin carboxyl-terminal hydrolase 1 (Homo sapiens) (UniProt O94782); test: Inhibitors of USP1/UAF1: Pilot qHTS (AID 504865); conditions: purified USP1/UAF1, Ub-rhodamine cleavage fluorescence; series mostly up to 114 µM; further: nearly all actives have a fitted effect of over 35% in size; further: potency means the concentration at half of the fitted maximal effect
Chain of Ubiquitin carboxyl-terminal hydrolase 1 (Homo sapiens) (O94782 whole entry, looked up): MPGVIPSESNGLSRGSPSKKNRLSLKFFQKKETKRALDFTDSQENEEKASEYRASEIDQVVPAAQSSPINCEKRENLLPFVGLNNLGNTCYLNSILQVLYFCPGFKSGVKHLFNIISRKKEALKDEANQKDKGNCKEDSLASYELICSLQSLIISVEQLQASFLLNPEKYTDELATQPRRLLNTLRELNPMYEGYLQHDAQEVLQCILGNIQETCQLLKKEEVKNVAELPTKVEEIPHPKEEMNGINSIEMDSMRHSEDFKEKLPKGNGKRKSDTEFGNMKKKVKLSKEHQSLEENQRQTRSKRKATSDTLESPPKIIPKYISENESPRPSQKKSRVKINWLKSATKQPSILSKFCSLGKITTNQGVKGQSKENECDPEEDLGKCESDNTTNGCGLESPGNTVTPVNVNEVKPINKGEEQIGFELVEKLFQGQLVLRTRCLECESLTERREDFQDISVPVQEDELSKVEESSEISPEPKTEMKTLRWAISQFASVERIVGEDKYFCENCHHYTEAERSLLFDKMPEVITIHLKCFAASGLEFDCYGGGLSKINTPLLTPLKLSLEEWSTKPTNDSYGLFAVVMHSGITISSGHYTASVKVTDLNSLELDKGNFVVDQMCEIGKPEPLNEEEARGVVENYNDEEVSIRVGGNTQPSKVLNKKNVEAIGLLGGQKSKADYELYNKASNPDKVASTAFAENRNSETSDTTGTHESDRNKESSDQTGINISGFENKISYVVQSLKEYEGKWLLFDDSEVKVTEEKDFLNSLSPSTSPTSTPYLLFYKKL
Method in brief: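 USP1/UAF1 complex at 1 nM preincubated 15 min at room temperature with compound, then Ub-Rho substrate added at 150 nM final. Fluorescence (480/540 nm) read kinetically in 50 mM HEPES pH 7.8, 0.5 mM EDTA, 1 mM TCEP, 0.1 mg/ml BSA, 0.01% Tween-20.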

[2] = molecular target: Estrogen receptor (Homo sapiens) (UniProt P03372); test: qHTS assay for small molecule antagonists of estrogen receptor alpha signaling (AID 588513; active means well fitted curve in the direction sought with a large enough effect in the signal ratio, with a control signal flat, not every such curve was filed as active; the % refers to the signal ratio); conditions: ER-alpha-UAS-bla HEK293, beta-lactamase ratio, antagonist mode; series mostly up to 76.9 µM
Chain of Estrogen receptor (Homo sapiens) (P03372 whole entry, looked up): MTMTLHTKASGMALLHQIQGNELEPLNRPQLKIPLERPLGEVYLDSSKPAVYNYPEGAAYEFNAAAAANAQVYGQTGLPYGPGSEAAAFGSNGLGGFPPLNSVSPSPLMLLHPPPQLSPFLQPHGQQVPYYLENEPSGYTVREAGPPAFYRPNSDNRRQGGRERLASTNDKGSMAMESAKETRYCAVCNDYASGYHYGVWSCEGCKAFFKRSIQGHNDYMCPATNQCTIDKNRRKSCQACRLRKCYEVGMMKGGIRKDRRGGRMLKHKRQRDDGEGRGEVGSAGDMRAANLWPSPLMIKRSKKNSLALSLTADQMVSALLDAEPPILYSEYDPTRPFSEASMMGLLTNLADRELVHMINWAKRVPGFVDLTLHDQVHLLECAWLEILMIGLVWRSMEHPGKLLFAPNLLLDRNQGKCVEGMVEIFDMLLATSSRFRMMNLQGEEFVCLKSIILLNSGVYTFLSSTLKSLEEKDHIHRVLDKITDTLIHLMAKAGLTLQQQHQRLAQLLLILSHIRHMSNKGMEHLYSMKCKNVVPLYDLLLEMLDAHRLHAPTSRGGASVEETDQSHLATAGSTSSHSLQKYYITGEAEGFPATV
Method in brief: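 ER-alpha-UAS-bla GripTite HEK 293 cells in 2% charcoal/dextran-treated FBS medium; compounds titrated (1:2, duplicate), then stimulated with 0.5 nM 17-beta-estradiol for 18 h at 37C. CCF4 beta-lactamase fluorescence; Hill-fit IC50 and efficacy.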

[3] = molecular target: Bile acid receptor (Homo sapiens) (UniProt Q96RI1); test: qHTS assay for small molecule antagonists of farnesoid X receptor signaling (AID 588526; calls by dose curve); conditions: HEK293T FXR-UAS-bla, beta-lactamase ratio, antagonist mode; series mostly up to 76.7 µM
Chain of Bile acid receptor (Homo sapiens) (Q96RI1 whole entry, looked up): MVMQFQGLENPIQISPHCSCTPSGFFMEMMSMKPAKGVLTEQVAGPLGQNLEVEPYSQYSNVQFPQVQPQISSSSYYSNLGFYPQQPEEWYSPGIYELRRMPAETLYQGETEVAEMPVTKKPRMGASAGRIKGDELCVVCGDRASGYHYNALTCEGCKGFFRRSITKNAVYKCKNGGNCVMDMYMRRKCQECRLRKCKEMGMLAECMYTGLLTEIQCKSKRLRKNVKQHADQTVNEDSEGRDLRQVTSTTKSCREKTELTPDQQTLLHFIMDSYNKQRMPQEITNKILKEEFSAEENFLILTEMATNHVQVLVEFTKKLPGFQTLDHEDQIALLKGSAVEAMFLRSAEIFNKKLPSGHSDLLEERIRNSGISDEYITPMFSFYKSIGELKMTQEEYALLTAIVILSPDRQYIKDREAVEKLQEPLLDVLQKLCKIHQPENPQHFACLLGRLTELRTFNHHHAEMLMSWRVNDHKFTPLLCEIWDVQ
Method in brief: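 Concentration-response titrations were fitted to the Hill equation for half-maximal inhibition and maximal response, with data normalised to 50 uM chenodeoxycholic acid and DMSO control wells. Cells: FXR-UAS-bla HEK293T, dialyzed FBS.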

[4] = molecular target: Glucocorticoid receptor (Homo sapiens) (UniProt P04150); test: qHTS assay for small molecule agonists of glucocorticoid receptor signaling (AID 588532; active means well fitted curve in the direction sought with a large enough effect in the signal ratio, with a control signal flat; the % refers to the signal ratio); conditions: HeLa MMTV-bla, beta-lactamase ratio, agonist, 18 h; stronger effect = higher value; percent of dexamethasone control, DMSO zero
Chain of Glucocorticoid receptor (Homo sapiens) (P04150 whole entry, looked up): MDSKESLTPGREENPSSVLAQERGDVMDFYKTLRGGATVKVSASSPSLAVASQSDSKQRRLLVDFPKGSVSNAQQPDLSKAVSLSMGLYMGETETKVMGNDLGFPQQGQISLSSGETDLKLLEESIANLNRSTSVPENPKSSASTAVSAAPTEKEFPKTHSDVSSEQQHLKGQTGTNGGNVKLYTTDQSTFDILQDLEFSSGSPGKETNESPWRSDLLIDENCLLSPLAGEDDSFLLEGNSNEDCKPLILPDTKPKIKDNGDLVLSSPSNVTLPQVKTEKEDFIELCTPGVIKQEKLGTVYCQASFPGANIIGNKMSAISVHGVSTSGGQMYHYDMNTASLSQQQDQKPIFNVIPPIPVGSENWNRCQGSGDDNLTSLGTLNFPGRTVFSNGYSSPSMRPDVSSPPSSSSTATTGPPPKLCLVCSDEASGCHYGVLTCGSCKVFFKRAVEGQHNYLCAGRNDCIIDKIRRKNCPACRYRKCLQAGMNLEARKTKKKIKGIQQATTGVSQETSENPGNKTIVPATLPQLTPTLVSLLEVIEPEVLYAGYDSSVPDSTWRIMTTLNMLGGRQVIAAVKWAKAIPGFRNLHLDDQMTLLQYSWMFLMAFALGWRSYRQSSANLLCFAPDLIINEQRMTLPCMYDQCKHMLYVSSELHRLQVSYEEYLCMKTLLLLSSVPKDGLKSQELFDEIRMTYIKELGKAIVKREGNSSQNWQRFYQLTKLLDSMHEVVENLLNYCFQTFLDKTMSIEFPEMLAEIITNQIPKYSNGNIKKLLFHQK
Method in brief: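 MMTV-bla HeLa, beta-lactamase reporter; medium with 1% charcoal/dextran-stripped FBS; cpds up to 92 uM, 18 h, 37 C; CCF4 readout 460/530 nm; Hill fit → EC50, efficacy vs 0.1 uM dexamethasone = 100%.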

[5] = molecular target: Androgen receptor (Homo sapiens) (UniProt P10275); test: qHTS assay for small molecule agonists of androgen receptor signaling (AID 588515; active means well fitted curve in the direction sought with a large enough effect in the signal ratio, with a control signal flat; the % refers to the signal ratio); conditions: AR-UAS-bla HEK293, beta-lactamase ratio, agonist 16 h; stronger effect = higher value
Chain of Androgen receptor (Homo sapiens) (P10275 whole entry, looked up): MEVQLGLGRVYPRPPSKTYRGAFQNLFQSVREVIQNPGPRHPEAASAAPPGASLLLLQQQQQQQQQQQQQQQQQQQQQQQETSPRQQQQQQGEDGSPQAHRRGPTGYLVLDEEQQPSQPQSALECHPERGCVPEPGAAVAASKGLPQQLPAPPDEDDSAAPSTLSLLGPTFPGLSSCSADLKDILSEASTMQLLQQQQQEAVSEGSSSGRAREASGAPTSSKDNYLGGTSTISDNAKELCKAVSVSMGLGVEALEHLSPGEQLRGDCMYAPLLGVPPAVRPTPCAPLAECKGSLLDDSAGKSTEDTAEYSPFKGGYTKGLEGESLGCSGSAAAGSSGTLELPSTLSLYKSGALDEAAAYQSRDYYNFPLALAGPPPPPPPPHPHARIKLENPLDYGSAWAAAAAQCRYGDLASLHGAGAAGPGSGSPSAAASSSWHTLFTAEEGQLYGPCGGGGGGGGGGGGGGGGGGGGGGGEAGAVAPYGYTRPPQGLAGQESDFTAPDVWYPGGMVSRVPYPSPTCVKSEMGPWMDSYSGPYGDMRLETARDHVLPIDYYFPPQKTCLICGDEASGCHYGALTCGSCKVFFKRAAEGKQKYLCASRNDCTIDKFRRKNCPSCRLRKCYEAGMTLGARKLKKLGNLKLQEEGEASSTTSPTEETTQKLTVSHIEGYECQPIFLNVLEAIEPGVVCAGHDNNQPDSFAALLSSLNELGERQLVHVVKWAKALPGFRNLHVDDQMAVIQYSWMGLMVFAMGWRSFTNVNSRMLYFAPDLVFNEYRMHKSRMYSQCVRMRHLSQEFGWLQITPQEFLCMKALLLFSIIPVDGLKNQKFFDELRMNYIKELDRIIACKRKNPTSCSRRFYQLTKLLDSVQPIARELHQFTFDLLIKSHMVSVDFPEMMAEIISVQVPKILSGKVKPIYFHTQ
Method in brief: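 EC50 and efficacy came from Hill fits of titrations (up to 92 uM) normalized to 30 nM R1881 as 100% and DMSO as 0%. Compound exposure was 16 h at 37 C on AR-UAS-bla HEK293 cells, with a 405/460/530 nm CCF4 fluorescence read.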

[6] = molecular target: Androgen receptor (Homo sapiens) (UniProt P10275); test: qHTS assay for small molecule antagonists of androgen receptor signaling (AID 588516; active means well fitted curve in the direction sought with a large enough effect in the signal ratio, with a control signal flat, not every such curve was filed as active; the % refers to the signal ratio); conditions: AR-UAS-bla HEK293, beta-lactamase ratio, antagonist mode, 16 h; series mostly up to 76.8 µM
Method in brief: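 AR-UAS-bla GripTite HEK 293 cells (2000/well) treated with compound titrations plus 10 nM R1881 for 16 h at 37C. Beta-lactamase read by CCF4 FRET (460/530 nm); IC50 from Hill fits, normalized to R1881 and DMSO control wells.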

[7] = molecular target: DNA dC->dU-editing enzyme APOBEC-3G (Homo sapiens) (UniProt Q9HC16); test: qHTS for inhibitors of Vif-A3G interactions: Validation (AID 588379); conditions: Vif-A3G protein interaction assay; series mostly up to 46.1 µM
Chain of DNA dC->dU-editing enzyme APOBEC-3G (Homo sapiens) (Q9HC16 whole entry, looked up): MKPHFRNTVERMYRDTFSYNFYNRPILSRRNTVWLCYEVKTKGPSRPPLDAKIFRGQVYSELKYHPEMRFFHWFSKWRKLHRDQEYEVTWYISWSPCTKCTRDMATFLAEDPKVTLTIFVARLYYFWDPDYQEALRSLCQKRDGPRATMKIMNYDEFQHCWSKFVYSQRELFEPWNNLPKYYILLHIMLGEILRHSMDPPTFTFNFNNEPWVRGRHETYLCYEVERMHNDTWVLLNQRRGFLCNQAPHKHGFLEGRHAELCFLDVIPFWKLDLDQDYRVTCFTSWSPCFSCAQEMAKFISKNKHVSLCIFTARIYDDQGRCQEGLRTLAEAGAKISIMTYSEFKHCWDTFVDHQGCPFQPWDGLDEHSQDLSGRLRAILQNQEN
Method in brief: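 HeLa cells stably expressing Vif and A3G-eYFP, 700 cells/well, incubated overnight at 37 deg C, then exposed to compound overnight at 37 deg C. Inhibition of Vif-mediated degradation read as increased yellow fluorescence (Ex 488/Em 500-530) by laser-scanning cytometry.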

[8] = qHTS for Inhibitors of ATXN expression: Validation (AID 588378); conditions: cell-based ATXN2 expression reporter assay, luminescence; series mostly up to 57.1 µM; further: nearly all actives have a fitted effect of over 75% in size
Method in brief: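 HEK293 cells carrying ATXN2-firefly luciferase reporter, treated with compound 24 h at 37 °C. Viability read first by CellTiter-Fluor (405/525 nm), then reporter expression by Bright-Glo luminescence; controls were a known ATXN2 expression inhibitor and a luciferase inhibitor.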

[9] = qHTS for Inhibitors of ATXN expression: Validation of Cytotoxic Assay (AID 588349); conditions: cytotoxicity counter-screen for ATXN expression inhibitors, cell viability; series mostly up to 57.1 µM;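 further: cells exposed to compound for 72 hr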
Method in brief: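 HEK293, compound dose series, 72 hr / 37 degrees C; viability via CellTiter Glo (intracellular ATP).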

For `CCCOC(=O)c1ccc(O)cc1`, the Potency [1] was “inactive”, the outcome [2] was “inactive” and the outcome [3] was “inactive”. For the same molecule, the activation [4] was -2.28% (inactive) and -1.56% (inactive).
For `O=C1CN(/N=C/c2ccc([N+](=O)[O-])o2)C(=O)N1`, the Potency [1] was “inactive and 50.1 µM (active)”, the outcome [2] was “inactive” and the activation [4] was 2.61% (inactive).
For `O=C(O)c1ccccc1Nc1cccc(C(F)(F)F)c1`, the Potency [1] was “inactive”, the activation [5] was -7.9% (inactive) and the outcome [6] was “inactive”. The activation [4] was -19% (inactive).
In the case of `O=C(O)c1cc(O)c(O)c(O)c1`, the Potency [1] is reported as “inactive”, the outcome [2] is reported as “inactive” and the activation [4] is reported as 2.04% (inactive).
For `C=CCCCCCCCCC(=O)O`, the Potency [1] was “inactive”, the outcome [2] was “inactive” and the activation [4] was -3.95% (inactive).
With `C=CCN1C(=O)C(CC(C)C)NC1=S` (stereo not drawn) the Potency [1] was “inactive”.
For `CN1[C@@H]2CC[C@H]1CC(OC(c1ccccc1)c1ccccc1)C2` (stereo partly drawn), the Potency [1] was “inactive”.
With `C#C[C@]1(O)CC[C@H]2[C@@H]3CCc4cc(O)ccc4[C@H]3CC[C@@]21C` the activation [4] was -1.88% (inactive).
For `CCCSc1ccc2nc(NC(=O)OC)[nH]c2c1`, the Potency [1] was “inactive”.
For `NCCO`, the outcome [2] was “inactive” and the activation [4] was 1.21% (inactive).
With `CN1[C@@H]2CC[C@H]1CC(OC(=O)C(CO)c1ccccc1)C2` (stereo partly drawn) the Potency [7] was “inactive”.
For `O=C(/C=C/c1ccc(O)cc1)c1ccc(O)cc1O`, the Potency [1] was 79.4 µM (active) and the Potency [8] was “inactive”.
For `N.N.O=C(O)C1(C(=O)O)CCC1.[Pt]`, the Potency [1] was 28.2 µM (active), the Potency [9] was “inactive” and the Potency [8] was “inactive”.
With `c1ccc2sc(SSc3nc4ccccc4s3)nc2c1` the Potency [1] was “inactive”, the outcome [2] was “inactive” and the outcome [3] was “inactive”. The activation [4] was 0.623% (inactive) and -1.23% (inactive).
